# From PubChem BioAssay AID588675 (Johns Hopkins Ion Channel Center, 2011)
# Out of some 310,000 compounds screened, about 1,900 (0.61%) were called active.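 Rule for the calls: active = plate-corrected calcium response at least 3 library SD above typical, normal starting fluorescence, not activating the receptor alone; inactive = the rest.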 The sample as a whole holds a higher share of actives than the screen did.
# Molecular target: Mas-related G-protein coupled receptor member X1 (Homo sapiens) (UniProt Q96LB2)
# Sequence (Q96LB2 whole entry, looked up): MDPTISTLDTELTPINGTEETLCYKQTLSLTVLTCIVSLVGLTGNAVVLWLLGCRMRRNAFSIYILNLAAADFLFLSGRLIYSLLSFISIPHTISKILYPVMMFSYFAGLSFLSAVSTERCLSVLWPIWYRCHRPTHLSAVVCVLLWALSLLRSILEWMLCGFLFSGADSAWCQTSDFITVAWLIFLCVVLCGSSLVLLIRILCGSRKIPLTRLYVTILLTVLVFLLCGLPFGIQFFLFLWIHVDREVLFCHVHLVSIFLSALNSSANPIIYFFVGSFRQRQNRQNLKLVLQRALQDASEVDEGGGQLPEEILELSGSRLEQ
# Assay: allosteric enhancers of human MrgX1 signaling – HEK293 cells, Fluo-4 calcium flux, primary screen (AID 588675);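 note: compound read alongside a low EC10 to EC30 dose of BAM8-22 agonist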;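 for B-score: peak minus trough fluorescence over baseline measured at the second addition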
# Settings: MrgX1-HEK293, Fluo-4 calcium flux, FDSS, at 10 µM; active compounds read high
row,Compound,B-score
1,COc1ccc(OC)c(-c2c(=O)n(OCc3ccccc3Br)c3ccccc3[n+]2[O-])c1,inactive
2,COc1ccc(Oc2cn[nH]c2-c2ccc(OC)cc2O)cc1,6.54 (active)
3,CCN1CCCC1CNC(=O)c1cc2cc(OC)c(OC)cc2[nH]1 (configuration not stated),inactive
4,COc1cc(OC)nc(N/N=C(\c2ccccc2)c2ccncc2)n1,9.14 (active)
5,COC(=O)Cc1[nH]n(-c2nc3ccccc3s2)c(=O)c1C(C)=Nc1ccc(OC)cc1,inactive
6,CCC(C)NC(=O)c1ccc(N2CCC3(CC2)OCCO3)c([N+](=O)[O-])c1 (configuration not stated),inactive
7,O=C(NCc1ccccc1)C1=C[C@@H](C2CCCCC2)C[C@@H](OCc2ccc(CO)cc2)O1,inactive
8,O=C(O)CCN=C1CCc2ccccc2N1,inactive
9,Cn1cnnc1Sc1ccc(S(C)(=O)=O)cc1[N+](=O)[O-],12.1 (active)
10,COc1ccccc1NC(=O)N1CCCC1C(=O)NCc1cccs1 (configuration not stated),inactive
11,O=C(NC1CC1)C1CCCN(C(=O)NC2CCCCC2)C1 (configuration not stated),inactive
12,CCN(CC(=O)NCc1cccs1)C(=O)c1cccc(S(=O)(=O)Nc2ccccc2OC)c1,inactive
13,COC(=O)c1c(NC(=O)CN(c2ccc(C)c(C)c2)S(C)(=O)=O)sc2c1CCCC2,11.7 (active)
14,COc1ccc(Nc2nc(=O)[nH]nc2C)cc1,inactive
15,Cc1[nH]n(-c2cccc(Cl)c2)c(=O)c1/C=N/n1c(C)nc2ccccc2c1=O,inactive
16,COc1ccc([N+](=O)[O-])cc1-c1nc2ccccc2nc1-c1ccccc1,inactive

row,Compound,B-score
1,Cc1ccc(C2C3=C(Nc4[nH]n(-c5ccccc5)c(=O)c42)c2ccccc2C3=O)cc1 (configuration not stated),inactive
2,Cn1c(=O)[nH]c(=O)c2c1nc(CN1CCN(c3ccccc3F)CC1)n2CCc1ccccc1,inactive
3,Cc1oc2cc([N+](=O)[O-])c(O)c([N+](=O)[O-])c2c1C(=O)c1ccc(Br)cc1,inactive
4,CCOC(=O)Cn1c(O)c(N=NC(=O)CNC(=O)Cc2ccccc2)c2ccccc21,inactive
5,Cc1ccc(Oc2nc3ccccc3n3c(C)nnc23)cc1,inactive
6,Cc1c(CCC(=O)O)c(=O)oc2cc3occ(-c4ccccc4)c3cc12,7.5 (active)
7,COc1ccc(Cc2nnc(SCC(=O)Nc3ccc(C)c(C)c3)o2)cc1OC,inactive
8,CCOc1cccc2c1OC1(CCCCC1)N1N=C(c3cccnc3)CC21 (configuration not stated),inactive
9,Cc1cc(NC(=O)COC(=O)COc2ccc(Cl)cc2C)c([N+](=O)[O-])cc1C,inactive
10,Cc1ccc2[nH]c(C(=O)O)c(NC(=O)c3ccccc3[N+](=O)[O-])c2c1,inactive
11,CC(=O)Nc1ccc(Nc2c([N+](=O)[O-])cc(S(C)(=O)=O)cc2[N+](=O)[O-])cc1,inactive
12,CCOCc1nnc(NC(=O)CCC2CCCCC2)s1,7.99 (active)
13,CC1=C(C(N)=O)C(c2ccc(Br)cc2)n2ncnc2N1 (configuration not stated),inactive
14,CC1(C)CC2CC(C)(CN2c2ncnc3ccc(Br)cc23)C1 (configuration not stated),13 (active)
15,CCOc1cc(C(=O)Nc2ccc(S(=O)(=O)Nc3cnc4ccccc4n3)cc2)cc(OCC)c1OCC,inactive
16,COC(=O)c1c(C)cc(O)c(C)c1O,inactive
